Consider 30 molecules from PubChem BioAssay (NCI).

Compounds without any hit were thinned out: in the full panel of roughly 83,000, 20% have a hit.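 Activity criterion: percent growth below 10, measured after cells in 96-well plates were exposed to a single compound concentration for 48 hours.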 Unmarked numbers belong to inactive results. Calls of active or inactive are those of the source.

Holding throughout (assay): NCI-60 one-dose screen, 48 h (100 = growth as untreated, 0 = no growth, -100 = all killed)
Common to all, as to details: 10 µM unless noted

Experiment [1] deals with NCI-H23 lung.
The test system of experiment [2] is NCI-H226 lung.
The test system of experiment [3] is NCI-H322M lung.
For experiment [4], the system named is HOP-62 NSCLC.
Experiment [5] relates to NCI-H460 lung.
Experiment [6] has as its system HOP-92 NSCLC.
Experiment [7] relates to A549/ATCC NSCLC.
The subject of experiment [8] is 786-0 renal.
Experiment [9] has as its system NCI-H522 lung.
The test system of experiment [10] is COLO 205 colon.

With `CCn1c(Sc2nnc(NC(C)=O)s2)nc2c1c(=O)n(C)c(=O)n2C`, the growth in experiment [1] was 82.2%; in [2] it was 93.9%; in [3] it was 96.5%; in [4], 99.4%; in experiment [5], 103%; in experiment [6], 77.6%. In addition, the growth in [7] is 98.7%; in experiment [8], 99.6%.

For `Cc1nc(Nc2ccc(N)cc2)c2ccccc2n1`, the growth was 86.8% in experiment [1]; 97.6% in experiment [2]; 117% in experiment [3]; 104% in experiment [4]; 102% in experiment [5]; 109% in experiment [6]. Besides, the growth was 80.8% in experiment [9], 107% in experiment [8] and 92.2% in experiment [10].

For `COc1ccc(/C(C)=C(\c2ccc(Cl)cc2)c2ccc(OCCN3CCCCCC3)cc2)cc1F`, the growth is 54.1% in experiment [1]; 71% in [2]; 83.3% in [3]; 36.3% in experiment [4]; 8.63% (active) in experiment [5]; 73.3% in experiment [6]. Besides, the results for the growth in experiment [9], in experiment [8] and in [10] were 65.9%, 4.15% (active) and 22.3%, respectively.

With `COC(=O)Nc1nc2ccc(C(=O)C3CC3)cc2[nH]1`, the growth in [1] was 33.8%; in [2], 149%; in experiment [3] it was 50.9%; in [4], 38.1%; in experiment [5] it was 2.65% (active); in [6], 53.5%. Besides, the growth in experiment [9] was -37.6% (active); in experiment [8], 29.2%; in [10] it was -34.1% (active).

Turning to `CC(C)CCC[C@@H](C)[C@H]1CCC2C3=CCn4c(=O)ccc(=O)n4C3CC[C@@]21C` (stereo partly specified), the growth was -55.4% (active) in experiment [1]; -91.8% (active) in experiment [2]; -55.3% (active) in experiment [3]; -93.3% (active) in experiment [4]; -89.9% (active) in experiment [5]; -94% (active) in experiment [6]. Also, the growth in [7] was -79.3% (active); in experiment [8], -100% (active).

For the molecule `Oc1ccccc1-c1nc2ccccn2c1NCCN1CCOCC1`, the growth in experiment [1] is 100%; in experiment [2], 101%; in experiment [3] it was 91.7%; in experiment [4], 76.8%; in [5], 99.2%; in experiment [6] it was 85.2%. The growth in experiment [7] was 91.9%; in [8], 92.4%.

For `O=C(Nc1cccc2[nH]c(C(F)(F)F)nc12)c1cc(Cl)ccc1Cl`, the growth is -3.56% (active) in experiment [1]; 34.4% in experiment [2]; 45.9% in experiment [3]; 32.1% in experiment [4]; 17.2% in experiment [5]; -11% (active) in experiment [6]. Also, the growth in experiment [9] is -13.2% (active); in [8], 47.1%; in experiment [10], 24.6%.

In the case of `CNC(=O)NCC1OC(n2cnc3c(NC(=O)Nc4ccccc4)ncnc32)C2OC(C)(C)OC12` (stereo unspecified), the growth in [1] was 87.3%; in [2], 109%; in experiment [3], 101%; in [4], 99.3%; in [5], 101%; in experiment [6], 14.4%. Further, the growth was 103% in experiment [7] and 105% in experiment [8].

Take `O=C1CSC(c2ccc(O)cc2)N1c1nnc(Cn2cnnc2)o1` (stereo unspecified): the growth in [1] is 100%; in experiment [2], 98.6%; in [3] it was 95.8%; in [4], 99.8%; in [5] it was 115%; in [6], 71.9%. Further, the growth is 90.3% in experiment [7] and 94.1% in experiment [8].

As for `CCOc1cccnc1/C=N/NC(N)=S`, the growth is 73.8% in experiment [1]; 53.9% in [2]; 6.61% (active) in experiment [3]; 64.9% in [4]; 19.9% in [5]; 46.5% in [6]. The growth in experiment [7] was 48%; in experiment [8], 51.6%.

For the molecule `CCn1c(Sc2nnc(Nc3ccccc3)s2)nc2c1c(=O)n(C)c(=O)n2C`, the growth in [1] was 88.2%; in experiment [2], 102%; in [3], 91.4%; in experiment [4], 93.5%; in [5], 106%; in [6], 61.5%. Further, the results for the growth in experiment [7] and in experiment [8] were 99.9% and 93.2%, respectively.

As for `CCCCN(Cc1ccc(C(=O)NO)cc1)C(=O)Nc1ccc(OCCCCCCCCCn2cc(CCCCC(=O)N[C@H](C(=O)N3C[C@H](O)C[C@H]3C(=O)NCc3ccc(-c4scnc4C)cc3)C(C)(C)C)nn2)cc1`, the growth was 33.4% in experiment [1]; 46.1% in [2]; 63.7% in [3]; 39.7% in experiment [4]; 11.6% in experiment [5]; -11.4% (active) in [6]. In addition, the figures for the growth in experiment [7], in [8] and in experiment [10] were 86.8%, 69.8% and 36.9%, respectively.

As for `O=c1[nH]nc(-c2ccc(Cl)cc2)cc1Cc1ccccc1`, the growth in [1] was 92.3%; in experiment [2], 79.9%; in experiment [3], 155%; in experiment [4] it was 90.5%; in [5], 104%; in experiment [6], 86.2%. Further, the figures for the growth in [9], in experiment [8] and in experiment [10] were 35%, 96.9% and 116%, respectively.

On to `COc1ccc(-c2nc3sc4c(c3c(=O)[nH]2)CCCC4)c2ccccc12`, for which the growth in experiment [1] was 32.6%; in [2] it was 50.8%; in experiment [3] it was 37.6%; in [4] it was 10.4%; in experiment [5] it was 0.61% (active); in [6], 12.3%. Also, the growth is 15.8% in experiment [7], 10.6% in [8] and -32.9% (active) in experiment [10].

With `Cl.Fc1c[c-]c(-c2ccccn2)c(F)c1.[Pt].c1ccc([PH+](C[PH+](c2ccccc2)c2ccccc2)c2ccccc2)cc1`, the growth was -78.1% (active) in [1]; -65.9% (active) in experiment [2]; -98.3% (active) in [3]; -55.4% (active) in experiment [4]; -63.5% (active) in [5]; -74.2% (active) in [6]. The growth is -58.5% (active) in experiment [7] and -68.1% (active) in experiment [8].

With `C=C1C(=O)O[C@H]2[C@H]1CC/C(COC(=O)/C=C\C(=O)NCc1ccc(Cn3c(=O)sn(-c4ccc(C#N)cc4)c3=O)cc1)=C\CC[C@@]1(C)O[C@@H]21`, the growth in [1] is -80.4% (active); in experiment [2], -69.5% (active); in experiment [3], -46.6% (active); in experiment [4] it was -37.3% (active); in experiment [5] it was -68.7% (active); in [6] it was -65.8% (active). Further, the growth was -47.5% (active) in experiment [9], -75.8% (active) in experiment [8] and -55.4% (active) in experiment [10].

As for `C[C@@H](C[C@H](CCOCc1cccnc1)c1ccccc1)c1cc2ccccc2o1`, the growth in experiment [1] was 90.7%; in experiment [2], 80.2%; in experiment [3], 90.5%; in experiment [4], 81.8%; in experiment [5], 98.4%; in experiment [6] it was 84.9%. Moreover, the growth in experiment [7] is 90.2%; in experiment [8] it was 93.8%.

For `CN(C)c1ccc2cc(-c3ccc(Cl)c(Cl)c3)c(N)nc2c1`, the growth in [1] was 15.4%; in experiment [2], 42.3%; in experiment [3], 54.6%; in [4], 66.2%; in [5], 27.6%; in experiment [6], 28%. Besides, the growth was 32.9% in experiment [7] and 55.4% in experiment [8].

For the molecule `COc1ccc(Oc2nc(Nc3ccc(N4CCCCC4)nc3)ncc2NC(=O)c2cc(OC)cc(OC)c2)cc1`, the growth is 68.8% in [1]; 60.2% in experiment [2]; 48.9% in [3]; 42.5% in [4]; 19% in experiment [5]; 76.4% in experiment [6]. Besides, the figures for the growth in [7] and in experiment [8] were 41.6% and 39.6%, respectively.

Take `CCCCCCCCn1cc(C2=C(c3coc4ccc(OC)cc34)C(=O)NC2=O)c2ccccc21`: the growth is 54.4% in [1]; -38.6% (active) in experiment [2]; 99% in [3]; 116% in experiment [4]; 101% in [5]; 94.2% in experiment [6]. Moreover, the growth in experiment [7] is 101%; in experiment [8], 104%.

Turning to `O=C(C[C@@]1(O)C(=O)Nc2c(Cl)ccc(Cl)c21)c1ccc(C2CC2)cc1`, the growth in experiment [1] is 37.5%; in experiment [2] it was 46.4%; in [3], 53.1%; in [4], 34.2%; in experiment [5] it was 6.3% (active); in [6] it was 75.5%. The growth in [9] was 19.4%; in experiment [10], 1.09% (active).

As to `CCCCC1COc2cccc3c(SCC(=O)N(C)c4cccc(Cl)c4)cc[n+]1c23` (stereo unspecified), the growth in experiment [1] was 99.9%; in [2] it was 103%; in [3] it was 107%; in [4] it was 109%; in experiment [5] it was 113%; in experiment [6], 113%. Besides, the values for the growth in experiment [9], in experiment [8] and in [10] were 96.9%, 107% and 110%, respectively.

In the case of `COc1cc2nc(Nc3ccc(F)cc3)nc(N)c2cc1OC`, the growth is 95.1% in experiment [1]; 81.7% in [2]; 95.4% in experiment [3]; 112% in experiment [4]; 99.5% in experiment [5]; 63.9% in experiment [6]. Besides, the growth in experiment [7] is 92.6%; in experiment [8] it was 87.1%.

As for `COC(=O)[C@]12CC[C@@H](C)[C@H](C)[C@@H]1C1=CC[C@@H]3[C@@]4(C)C(C=O)=C[C@@](C)(CO)C4=CC[C@@]3(C)[C@]1(C)CC2`, the growth is 31.7% in [1]; 58.5% in experiment [2]; 61.3% in experiment [3]; 83.8% in experiment [4]; 17.5% in [5]; 38% in experiment [6]. Further, the results for the growth in experiment [7] and in experiment [8] were 29.1% and 45.2%, respectively.

`COc1ccc(Cn2cnc3cc(C(=O)Nc4cccc5ccccc45)ccc32)c(OC)c1`: the growth in experiment [1] was 32.9% [30 µM]; in experiment [2], 14.5% [30 µM]; in [3], 45% [30 µM]; in experiment [4], 41.6% [30 µM]; in experiment [5] it was 1.11% [30 µM] (active); in [6], 21.1% [30 µM]. The growth is 16% [30 µM] in experiment [7], 20.3% [30 µM] in [8] and -21.6% [30 µM] (active) in experiment [10].

Consider `CN(C)c1ccc(C#Cc2c(F)cccc2Cl)cc1`, for which the growth in experiment [1] is 70.6%; in experiment [2] it was 90.4%; in experiment [3], 86.7%; in experiment [4] it was 71.8%; in experiment [5], 98.9%; in experiment [6] it was 79.5%. In addition, the results for the growth in experiment [7] and in experiment [8] were 87.5% and 112%, respectively.

As to `Clc1ccc(-c2nnc(-c3ccco3)o2)cc1`, the growth is 91.9% in experiment [1]; 91.7% in experiment [2]; 93.6% in experiment [3]; 80.9% in experiment [4]; 108% in experiment [5]; 99.1% in experiment [9]. Moreover, the growth was 96.8% in experiment [7] and 86.8% in experiment [8].

For the molecule `CCc1nc2ccccc2[nH]1`, the growth in experiment [1] was 104%; in [2], 99.7%; in experiment [3], 110%; in [4], 105%; in experiment [5] it was 102%; in experiment [9] it was 103%. Besides, the growth in experiment [7] is 107%; in [8] it was 112%.

On to `CCOC(=O)C1C(=O)C=C(c2cnccn2)CC1c1ccc(OC)c(OC)c1` (stereo unspecified), for which the growth in experiment [1] is 95.6%; in experiment [2], 96.1%; in experiment [3] it was 103%; in experiment [4], 88.3%; in experiment [5] it was 114%; in experiment [9], 73.3%. For the same molecule, the growth in experiment [7] is 86.6%; in [8], 83.7%.

On to `Clc1ccc(/C=N\N=c2\scc(-c3ccc(Cl)cc3)n2/N=C/c2ccc(Cl)cc2)cc1`, for which the growth was 94.4% in experiment [1]; 111% in experiment [2]; 95.7% in experiment [3]; 107% in experiment [4]; 97.9% in [5]; 68.7% in [9]. Also, the results for the growth in experiment [7], in experiment [8] and in experiment [10] were 75.7%, 98.1% and 113%, respectively.
